Experimental data reported in PubChem BioAssay (NCI).
The panel holds about 83,000 compounds, 20% with a hit somewhere; the sample as a whole holds those more often.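 96-well plates, one dose, 48 hours. Percent growth reported; active if below 10.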 The source made the active and inactive calls.

What was measured:
Experiment in all cases: NCI-60 one-dose screen, 48 h (100 = growth as untreated, 0 = no growth, -100 = all killed)
Details in all cases: 10 µM
[1] = test system: HCT-15 colon
[2] = test system: HT29 colon
[3] = test system: SNB-75 CNS
[4] = test system: SNB-19 CNS
[5] = test system: U251 CNS
[6] = test system: PC-3 prostate
[7] = test system: SK-MEL-5 melanoma
[8] = test system: UACC-62 melanoma
[9] = test system: LOX IMVI melanoma
[10] = test system: SK-MEL-28 melanoma
[11] = test system: SK-MEL-2 melanoma
[12] = test system: SN12C renal
[13] = test system: TK-10 renal
[14] = test system: ACHN renal
[15] = test system: CAKI-1 renal
[16] = test system: A498 renal
[17] = test system: CCRF-CEM leukemia
[18] = test system: MOLT-4 leukemia
[19] = test system: UO-31 renal
[20] = test system: EKVX NSCLC

Measured: growth

O=C1C=C(Nc2cccc(Br)c2)c2ccccc2C1=O
active: [11] 7.56%
inactive: [1] 22.7% | [2] 111% | [3] 12% | [4] 43.6% | [5] 31.3% | [6] 37.4% | [7] 15.8% | [8] 46.8% | [9] 37.5% | [10] 56.7% | [12] 53.6% | [13] 89.8% | [14] 50.8% | [15] 78.3% | [16] 88.6% | [17] 81.4% | [18] 81%

O=C1CC(SC(=S)C2CCCC2=O)C(=O)N1 (stereo not given)
inactive: [1] 98.1% | [2] 103% | [3] 105% | [4] 94.7% | [5] 97.1% | [6] 97.1% | [7] 103% | [8] 102% | [9] 97.5% | [10] 113% | [11] 96.9% | [12] 99.3% | [19] 92.3% | [13] 108% | [14] 103% | [15] 102% | [16] 100% | [17] 101% | [18] 96.5%

Cc1ccccc1N1C(=O)c2cc(S(N)(=O)=O)c(Cl)cc2NC1C (stereo not given)
inactive: [1] 108% | [2] 101% | [3] 87.1% | [4] 116% | [5] 105% | [6] 93.6% | [7] 104% | [8] 114% | [9] 99.7% | [10] 116% | [20] 111% | [12] 108% | [19] 82.8% | [13] 104% | [14] 108% | [15] 103% | [16] 108% | [17] 103% | [18] 84.9%

Cc1nn(-c2ccccc2)c2nc(Cl)c(C=O)c(-c3ccccc3)c12
inactive: [1] 94.8% | [2] 56.7% | [3] 106% | [4] 95.6% | [5] 92.8% | [6] 77.4% | [7] 87.1% | [8] 79.4% | [9] 86.9% | [10] 107% | [11] 114% | [12] 98.2% | [19] 48.1% | [13] 113% | [14] 114% | [16] 78.6% | [17] 36.3%

COc1ccc(Nc2cnc3cc(NS(=O)(=O)c4ccc(C)cc4)ccc3n2)cc1
inactive: [1] 59.8% | [2] 45.1% | [3] 61.7% | [4] 83% | [5] 77.9% | [6] 101% | [7] 77.4% | [8] 65.3% | [9] 87% | [10] 81.1% | [11] 65.5% | [12] 85.9% | [19] 59.3% | [13] 94.7% | [14] 90.3% | [15] 61.5% | [16] 77.9% | [17] 90% | [18] 57.5%

CSc1nc(S(C)(=O)=O)nc2[nH]c(=O)[nH]c12
inactive: [1] 94.9% | [2] 99.5% | [3] 97% | [4] 99.8% | [5] 105% | [6] 106% | [7] 103% | [8] 98.9% | [9] 108% | [10] 126% | [11] 106% | [12] 95.9% | [13] 119% | [14] 97.7% | [16] 118% | [17] 117% | [18] 116%

C#CC(C)(O)[C@@H]1C[C@H](CC(=O)O)C1(C)C (stereo not given in full)
inactive: [1] 104% | [2] 109% | [3] 96% | [4] 98.6% | [5] 109% | [6] 105% | [7] 115% | [8] 100% | [9] 98.1% | [10] 113% | [11] 108% | [12] 108% | [19] 87.1% | [13] 114% | [14] 110% | [15] 96% | [16] 110% | [17] 137% | [18] 114%

COc1ccc(-c2cc(-c3ccc(Cl)cc3)nc(SCCCCCCC(=O)NO)n2)cc1OC
inactive: [1] 30.5% | [2] 46.7% | [3] 34% | [4] 60.6% | [5] 59.8% | [6] 58.6% | [8] 28.1% | [10] 72.9% | [11] 89.3% | [20] 51.6% | [19] 20.1% | [13] 61.1% | [14] 38.1% | [16] 67.9% | [18] 16.2%
active: [7] 1.04% | [9] 0.604%

CCOC(=O)N/N=C/c1ccc(OC)c(OC)c1
inactive: [1] 110% | [2] 104% | [3] 106% | [4] 104% | [5] 100% | [6] 104% | [7] 101% | [8] 98.7% | [9] 102% | [10] 107% | [11] 115% | [12] 99.2% | [19] 106% | [13] 123% | [14] 106% | [15] 110% | [16] 107% | [17] 91.4% | [18] 107%

COc1ccc(-c2onc(N)c2-c2cc(OC)c3c(c2)OCO3)cc1
inactive: [1] 23.9% | [3] 17.7% | [4] 52.8% | [5] 18.6% | [6] 61.4% | [8] 42.7% | [9] 34.7% | [10] 47.4% | [11] 13.6% | [20] 62% | [12] 25.9% | [14] 43.8% | [15] 34% | [16] 12% | [17] 14.5%
active: [2] 7% | [7] 1.27%

Nc1cc(-c2ccncc2)c[nH]c1=O
inactive: [1] 103% | [2] 103% | [3] 76.6% | [4] 111% | [5] 103% | [6] 89.1% | [7] 106% | [8] 109% | [9] 91.7% | [10] 105% | [20] 84.1% | [12] 104% | [19] 82.5% | [13] 99.9% | [14] 102% | [15] 99.5% | [16] 73.3% | [17] 113%

Cc1nc2n(c(=O)c1CCN1CCC(c3noc4cc(F)ccc34)CC1)CCC[C@@H]2O
inactive: [1] 93.8% | [2] 95.2% | [3] 87.1% | [4] 102% | [5] 93.7% | [6] 91.3% | [7] 100% | [8] 98.2% | [9] 97.4% | [10] 97.9% | [20] 92.8% | [12] 101% | [19] 80% | [13] 109% | [14] 95.9% | [15] 102% | [16] 80.5% | [18] 96.9%
active: [17] -3.98%

C=CCn1c(SCC(=O)Nc2ccc(C(=O)/C=C/c3ccc(OC)cc3)cc2)nnc1-c1ccc(OC)c(OC)c1
inactive: [1] 83.8% | [2] 89.8% | [3] 76.4% | [4] 89% | [5] 87.4% | [6] 67.2% | [7] 62.8% | [8] 75.7% | [9] 86.5% | [10] 105% | [11] 89.3% | [20] 107% | [19] 65.8% | [13] 110% | [14] 94.9% | [16] 92.8% | [18] 49.7%

NS(=O)(=O)c1ccc(N2N=C(c3ccccc3)CCC2=O)cc1
inactive: [1] 109% | [2] 98.6% | [3] 108% | [4] 94.7% | [5] 104% | [6] 105% | [7] 105% | [8] 106% | [9] 108% | [10] 120% | [11] 107% | [20] 130% | [12] 101% | [14] 114% | [16] 83% | [18] 93.2%

CC1(C)N=C(N)N=C(N)N1c1cccc(C#N)c1
inactive: [1] 33% | [2] 35.9% | [3] 77.4% | [4] 66.8% | [5] 28.5% | [6] 43.1% | [7] 52.4% | [8] 54.1% | [9] 21% | [10] 95% | [11] 79.1% | [20] 67% | [19] 77.9% | [13] 62.4% | [14] 37.1% | [15] 95.2% | [16] 69.8% | [17] 35.7% | [18] 31.2%

CC(C)(C)OC(=O)CN1CCc2c(sc3ncnc(N/N=C/c4ccccc4Br)c23)C1
inactive: [1] 37% | [2] 81.6% | [3] 52.6% | [4] 81.2% | [5] 77.9% | [6] 47.9% | [7] 55.1% | [8] 39.5% | [9] 53.7% | [10] 90.9% | [11] 87.4% | [20] 44.5% | [19] 37.6% | [13] 90.8% | [14] 56.6% | [15] 51.3% | [16] 77% | [18] 11.1%

COc1cc2cc(Oc3ccc(NC(=O)c4cc(C(F)(F)F)cc(C(F)(F)F)c4)cc3)c(C)nc2cc1OC
inactive: [1] 38.1% | [2] 49.8% | [3] 62.1% | [4] 49.9% | [5] 13.3% | [6] 17.5% | [7] 16.6% | [8] 33.2% | [9] 66% | [10] 84.9% | [11] 64.6% | [20] 30.4% | [12] 30.8% | [14] 32.3% | [15] 30.2% | [16] 40.5% | [18] 39.4%
